# Experimental data reported in PubChem BioAssay AID588719 (Southern Research Specialized Biocontainment Screening …, 2011).
# Among all 1,500 compounds or so, about 920 (61%) were called active. How the calls were made is not given here. The set was probably picked from earlier hits. The list shows a part of the results. Entries with a potency or affinity are not part of this list.
# Assay: Vero 76 cell cytotoxicity, dose response, cytotoxicity control for VEEV inhibitor project (AID 588719)
# Details: Vero 76 cells viability, cytotoxicity counter-screen; series mostly up to 25 µM
row,Compound,outcome
1,O=C(CCNC(=O)c1ccc(Br)cc1)NC1CCCc2ccccc21 (stereo unspecified),inactive
2,CN1CCC(N(C)S(=O)(=O)c2ccc(NC(=O)COc3ccc(Cl)cc3)cc2)CC1,inactive
3,CCN1CCN(c2sc(S(C)(=O)=O)nc2S(=O)(=O)c2ccc(C)cc2)CC1,inactive
4,O=C1[C@H]2[C@@H](c3ccccc3)N[C@]3(CCCN(Cc4ccc(Br)cc4)C3=O)[C@H]2C(=O)N1Cc1ccccc1,inactive
5,CCOC(=O)NC(C(Cl)(Cl)Cl)S(=O)(=O)c1ccccc1 (stereo unspecified),inactive
6,Nc1ccc2nc(-c3cccc(-c4nc5ccc(N)cc5[nH]4)c3)[nH]c2c1,inactive
7,O=C(COC(=O)Cc1ccc(S(=O)(=O)N2CCOCC2)s1)Nc1ccccc1Cl,inactive
8,O=C(COC(=O)c1ccc(Br)o1)Nc1cccc(S(=O)(=O)N2CCOCC2)c1,inactive
9,CC1(C)CC2(OC2c2ccccc2[N+](=O)[O-])C(=O)c2ccccc21 (stereo unspecified),inactive
10,[O-][n+]1c(/C=C/c2ccccc2)ccc2ccccc21,inactive
11,CCOC(=O)C(=Cc1ccc(-n2ccnc2)cc1)C(=O)OCC,inactive
12,CCOC(=O)C(=Cc1ccc(-c2ccsc2C(=O)OC)o1)C(=O)OCC,inactive
13,O=C(O)C1CCN(C(=O)c2cc(F)cc3c2OCOC3)CC1,inactive
14,Cc1ccc2c(c1)CCCN2S(=O)(=O)c1cccc(C(=O)Nc2ccccc2C(=O)O)c1,inactive
15,O=C(O)C1CC=CCC1C(=O)Nc1ccc(S(=O)(=O)N2CCCc3ccccc32)cc1 (stereo unspecified),inactive
16,Cc1cc2c(c(/C=C/C(=O)c3ccccc3)c1)OC1(C=C2)Oc2ccccc2C(=O)N1C (stereo unspecified),inactive
17,CN(C)CCNC(=O)c1onc(CSc2ccc(F)c(F)c2)c1C(=O)NCCN(C)C,inactive
18,O=C(Oc1ccc2ccccc2c1Cl)N1CCCC1,inactive
19,C=CCn1c(SCC(=O)NC23CC4CC(CC(C4)C2)C3)nc(O)cc1=O,inactive
20,O=C(NCc1cccnc1)c1ccc(NS(=O)(=O)c2cccc([N+](=O)[O-])c2)cc1,inactive
21,Fc1ccccc1CSc1ncnc2c1ncn2C1CCCO1 (stereo unspecified),inactive
22,N#C/C(=C\c1c(Oc2ccccc2Cl)nc2ccccn2c1=O)C(=O)NC1CCS(=O)(=O)C1 (stereo unspecified),inactive

row,Compound,outcome
1,COc1cccc2c1C(=O)c1c(O)c3c(c(O)c1C2=O)C[C@@](O)(C(=O)CO)C[C@@H]3OC1CC(N)C(O)C(C)O1 (stereo partly specified),inactive
2,Cc1cccc(CS(=O)(=O)c2ncc(Cl)c(C(=O)Nc3ccc(F)cc3)n2)c1,inactive
3,c1ccc2c3c([nH]c2c1)C1(CCNCC1)NCC3,inactive
4,CC[C@@H](C)[C@H](NC(=O)OC(C)(C)C)c1nnc(S(=O)(=O)Cc2cc(C)ccc2C)o1,inactive
5,CCC(=O)Nc1nnc(SCC(=O)c2ccc3c(c2)Cc2ccccc2-3)s1,inactive
6,CC(=O)Nc1nnc(SCC(=O)c2ccc3c(c2)Cc2ccccc2-3)s1,inactive
7,CCOC(=O)c1c[nH]n2c(=O)cc(C)nc12,inactive
8,Cc1cc(C)n(-c2nc(N(c3ccccc3)c3ccccc3)nc(-n3nc(C)cc3C)n2)n1,inactive
9,O=C(CCS(=O)(=O)c1ccccc1)Nc1nnc(C(F)(F)F)s1,inactive
10,Cc1ccc(CSCC(=O)Nc2ccccc2C(=O)O)cc1,inactive
11,CC(C)CCn1nnnc1CN1CCN(c2ccccc2)CC1,inactive
12,C/C=C/c1cc(CN2CCN(c3ccccc3)CC2)c(O)c(OC)c1,inactive
13,CC(=O)OCC1CC(COC(C)=O)C(COC(C)=O)CC1COC(C)=O (stereo unspecified),inactive
14,S=c1[nH]nc(-c2cccc(Cl)c2)n1/N=C/c1ccc(-c2ccccc2Br)o1,inactive
15,CCN1CCC(CNCc2cn(-c3ccc(OC)cc3)nc2-c2ccccc2Cl)C1 (stereo unspecified),inactive
16,Nc1ncnc(N2CCOCC2)n1,inactive
17,O=C(COC(=O)c1ccc(O)cc1O)Nc1ccc2ccccc2c1,inactive
18,CCOC(=O)C1(CCC(=O)OCc2ccccc2)CCCCC1=O (stereo unspecified),inactive
19,CCC(CC)N1CCN(Cc2nc3ccc([N+](=O)[O-])cc3c(=O)n2-c2ccccc2F)CC1,inactive
20,OCCCNc1cc(-c2ccccc2)nc2cc(-c3ccc(F)cc3)nn12,inactive
21,Cc1ccc(C)c(C2=NNC(=O)CC2)c1,inactive
22,Cc1cccc(C(=O)OCC(=O)N2CCN(C(=O)c3ccco3)CC2)c1O,inactive

row,Compound,outcome
1,COc1cc2nc(N3CCNCC3)nc(N)c2cc1OC,inactive
2,CC(C)Oc1ccc(C(=O)CCN2CCOCC2)cc1,inactive
3,COc1ccc(C(C)=NOC(=O)c2c(-c3ccccc3Cl)noc2C)cc1CN1CCOCC1,inactive
4,OCC[n+]1c2ccccc2nc2ccc(N3CCOCC3)cc21,inactive
5,Cc1c(C(O)CN2CCN(Cc3ccc4c(c3)OCO4)CC2)c2ccccc2n1C (stereo unspecified),inactive
6,Brc1ccc2[nH]c3c(c2c1)CCC3,inactive
7,Cc1onc(-c2ccccc2)c1C(=O)NCc1ccc(F)cc1,inactive
8,Cc1ccc(C)c(CN2CCC(CNC(=O)Nc3ccc(Br)cc3F)CC2)c1,inactive
9,O=C1c2cc([N+](=O)[O-])cc3cc([N+](=O)[O-])cc(c23)C(=O)N1c1ccccn1,inactive
10,CC(C)Cc1ccc(CN2CCCC(NC(=O)c3cccc(-n4cnnc4)c3)C2)cc1 (stereo unspecified),inactive
11,Nc1nc(C2CC2)c(Sc2sc(N)nc2C2CC2)s1,inactive
12,COc1ccc(C[C@H]2CN3C(=NC[C@H]3C)N2CCNC(=O)CCC2CCCCC2)cc1,inactive
13,O[C@H]1C[C@H](c2ccc(Cl)cc2)N(CC2CCCCC2)C[C@@H]1n1cc(-c2ccc(F)cc2)nn1,inactive
14,CCOC(=O)C1=C(NC(=S)NC(=O)c2ccccc2)c2ccccc2CC1(C)C,inactive
15,Cc1sc(NC(=S)NC(=O)c2ccc(C(C)(C)C)cc2)c(C#N)c1C,inactive
16,CC(C)(C)c1ccc(C(=O)NC(=S)Nc2sc3c(c2C#N)CCC3)cc1,inactive
17,Cc1ccc(NC(=S)NNC(=S)Nc2cccc(C(F)(F)F)c2)cc1,inactive
18,ClCCn1cnc2c(SCc3ccccc3Cl)ncnc21,inactive
19,Cc1cccc2sc(N(CCCN(C)C)C(=O)c3ccc4ncsc4c3)nc12,inactive
20,CC1SCC(NC(=O)c2ccc(Cl)cc2)CS1 (stereo unspecified),inactive
21,Cc1cccc2c1NC1(CCCC1)CC2C (stereo unspecified),inactive
22,C/C(CCC12CC3CC(CC(C3)C1)C2)=N\NC(N)=S,inactive

row,Compound,outcome
1,CC(=O)NNc1cc(C)nc(N)n1,inactive
2,Cc1ccc(Cc2c(-c3ccc(C)cc3)nc3c4ccccc4ccn23)cc1,inactive
3,Cc1cc(SC(C)C(=O)Nc2ncc(Cl)cc2Cl)nc2ccccc12 (stereo unspecified),inactive
4,COCCn1c(SC(C)C(=O)Nc2ncc(Cl)cc2Cl)nc2ccccc21 (stereo unspecified),inactive
5,O=C(CCCCN1CCCCC1)c1ccc2c(c1)Cc1ccccc1-2,inactive
6,CCOC(=O)c1ccc(NC(=S)N(CCN(C)C)Cc2cccs2)cc1,inactive
7,COc1ccc(Nc2ccccc2N)cc1,inactive
8,CCc1ccccc1Nc1nc(N)nc(COC(=O)c2cccn2C)n1,inactive
9,CCc1ccccc1Nc1nc(N)nc(COC(=O)CCC(=O)c2ccc(F)cc2)n1,inactive
10,COc1ccc(OC)c(Nc2nc(NCCC(C)C)nc(N)c2[N+](=O)[O-])c1,inactive
11,CCOC(=O)c1c(S(=O)(=O)N2CCC(C)CC2)c(C)n(C)c1C,inactive
12,Cn1c(SCC(=O)c2ccccc2)nnc1-c1ccccn1,inactive
13,O=C(Nc1ccccc1)N1CCN(C2c3ccccc3-c3ccccc32)CC1,inactive
14,CCc1cc(C(=O)c2ccc(OC)cc2)c(NC(=O)CN2CCN(C)CC2)s1,inactive
15,Cc1ccc(-c2nc(CCN3C(=O)c4ccccc4C3=O)cs2)cc1,inactive
16,CCN(CC)c1ccc(S(=O)(=O)N2CCOCC2)cc1NC(=O)COC(=O)/C=C/c1ccc(C)o1,inactive
17,CC(=O)N1CCC(C(=O)Nc2cc(S(=O)(=O)N3CCCCC3)ccc2C)CC1,inactive
18,COCOCCn1cc(CN2CCS(=O)(=O)N(Cc3ccc(-c4ccc(F)nc4)cc3)C(CC(C)C)C2=O)nn1 (stereo unspecified),inactive
19,CN1CCN(c2ccc(-c3cccc(NC(=O)COc4ccc(Cl)cc4Cl)c3)nn2)CC1,inactive
20,Cc1ccc(C(C[N+](=O)[O-])Sc2ccc(N)cc2)cc1 (stereo unspecified),inactive
21,COc1ccc(CCNc2cc(C)nc3c(-c4ccccc4)cnn23)cc1OC,inactive
22,CCOC(=O)C1CCN(C(c2ccccn2)c2c(C)[nH]c3ccccc23)CC1 (stereo unspecified),inactive

row,Compound,outcome
1,O=c1[nH]c(-c2ccccn2)nc2sc(-c3ccccc3)cc12,inactive
2,C=CCn1c(SCC(=O)c2cccs2)nc2sc(C)c(C)c2c1=O,inactive
3,Cn1c(=O)c2[nH]c(CSCc3ccccc3)nc2n(C)c1=O,inactive
4,Cc1ccc(CNc2ccc(O)cc2)cc1,inactive
5,CN1C/C(=C\c2ccc(N3CCOCC3)cc2)C(=O)/C(=C/c2ccc(N3CCOCC3)cc2)C1,inactive
6,O=C(/C=C/c1ccc2c(c1)OCO2)c1ccccn1,inactive
7,Nc1cnn(C2OC(CO)C(O)C2O)c(=O)n1 (stereo unspecified),inactive
8,Cc1ccccc1Oc1ccc2c(c1)[C@@H]1C[C@H](N(C)C(=O)c3ccco3)[C@H]([C@H](C)O)C(=O)N1CC2,inactive
9,CCOc1ccc(-c2c(C(=O)N/N=C(\C)c3cccs3)nnn2-c2nonc2N)cc1,inactive
10,CCOC(=O)c1oc2ccc(Br)cc2c1NC(=O)CN1CCN(C)CC1,inactive
11,Cc1nn(CC(=O)Nc2nccs2)c(C)c1[N+](=O)[O-],inactive
12,O=C1CCCCC1Nc1ccc2ccccc2c1 (stereo unspecified),inactive
13,CC(C)(C)C1CCC(=NNc2ccc(S(N)(=O)=O)cc2[N+](=O)[O-])CC1 (stereo unspecified),inactive
14,NC(=S)N/N=C/c1ccc(-c2ccc(SC(F)F)cc2)o1,inactive
15,CCN1CCN(CCCNC(=O)c2cc3c(s2)-c2ccccc2OC3)CC1,inactive
16,CCN(CC)CCCNC(=O)c1ccc2c(Cl)c3c(nc2c1)CCCC3,inactive
17,CN1CCN(NC(=O)c2cc(-c3cccc(Cl)c3)nc3ccccc23)CC1,inactive
18,O=C1CC(/C=C/c2ccc(Cl)cc2)=Nc2ccccc2N1,inactive
